# Hits are enriched below; roughly 19% of the tested compounds scored in any of these assays.
# TDP1 cell noCPT: qHTS for Inhibitors of human tyrosyl-DNA phosphodiesterase 1 (TDP1): qHTS in cells in absence of CPT | DT40 Tdp1-/- hTDP1 cells, no CPT, ATP luminescence, 48 h | Potency, µM (series often up to 46.2 µM), for inactives: at the highest dose activity change, negative = growth inhibition, most hits filed as inhibitors | actives 15% (n = 420,000) | AID 686978, 2013; further: potency means the concentration at half of the fitted maximal effect; nearly all actives have a fitted effect of over 55% in size
#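 Readout: luminescence from CellTiter-Glo after 30 min in the dark at RT. Cells: DT40 Tdp1-/- with stable hTDP1, 400/well. Exposure: compounds alone, ≥48 hr, 37 °C.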
# ELG1 DNA repair: qHTS screen for small molecules that inhibit ELG1-dependent DNA repair in human embryonic kidney (HEK293T) cells expressing luciferase-tagged ELG1. HEK293T ELG1-luciferase reporter, luminescence, 16 h; DNA damage induced by 5-fluorouridine. Potency, µM (highest dose often 46.1 µM), for the others: at the highest dose activity change, negative = inhibition, most hits filed as inhibitors. actives 2.3% (n = 330,000). AID 504467, 2011; further: potency means the concentration at half of the fitted maximal effect; nearly all actives have a fitted effect of over 55% in size
#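 Overnight (16 hr) co-exposure of 2,000 cells/well to 5-fluorouridine and compound at 37 °C preceded detection. Luciferase was quantified via ONE-Glo luminescence; loss of signal denotes inhibition.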
# DT40 TDP1 CPT: qHTS for Inhibitors of human tyrosyl-DNA phosphodiesterase 1 (TDP1): qHTS in cells in presence of CPT | chicken DT40 Tdp1-/-;hTDP1 cells + 20 nM CPT, ATP luminescence, 48 h | Potency, µM (series often up to 46.2 µM), for the others: at the top dose activity change, negative = growth inhibition, usual class: inhibitors | actives 12% (n = 420,000) | AID 686979, 2013; further: potency means the concentration at half of the fitted maximal effect; nearly all actives have a fitted effect of over 55% in size
#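 Cell growth measured by CellTiter-Glo luminescence after a minimum 48 h, 37 C compound exposure with 20 nM CPT in Tdp1-knockout DT40 cells stably expressing hTDP1, seeded 400/well; qHTS titration format.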
# Giardia kill: Small Molecules that selectively kill Giardia lamblia: qHTS. Giardia lamblia trophozoite viability. activity change, % at 7.66 µM, hits read low. actives 0.15% (n = 340,000); in the data active means activity change below about -80%; inconclusive means between about -30% and that limit;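 further: parasites exposed to compound for two days anaerobically before the ATP read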
#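 Compounds were tested on trophozoites seeded at 100 cells/well and held 48 hrs at 37 deg C anaerobically. An ATP-based luminescent kit measured the remaining live cells.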
# IL1B secr inh: qHTS for Inhibitors of Inflammasome Signaling: IL-1-beta AlphaLISA Primary Screen; actives 4.7% (n = 360,000); THP-1 LPS/ATP IL-1B secretion, AlphaLISA, 16 h; hits give low values; activity change, % at 57.5 µM; in the data active means activity change below about -50%; inconclusive means mostly about -30% to -49%
#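 Secreted IL-1B measured by AlphaLISA bead assay after 16 h compound exposure of THP-1 cells; compounds (final up to 57.5 uM) added 1 h before LPS (250 ng/mL) and ATP (1.25 mM) stimulation; lower signal means less secretion.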
# TDP1 inh: qHTS Assay for Inhibitors of Tyrosyl-DNA Phosphodiesterase (TDP1). recombinant TDP1, AlphaScreen DNA substrate cleavage. actives 0.28% (n = 350,000). Potency, µM (series often up to 130 µM), for the others: top-dose activity change, negative = inhibition, hits mostly inhibitors. AID 485290, 2010; further: potency means the concentration at half of the fitted maximal effect; nearly all actives have a fitted effect of over 40% in size
# Target sequence (Q9NUW8 whole entry, looked up): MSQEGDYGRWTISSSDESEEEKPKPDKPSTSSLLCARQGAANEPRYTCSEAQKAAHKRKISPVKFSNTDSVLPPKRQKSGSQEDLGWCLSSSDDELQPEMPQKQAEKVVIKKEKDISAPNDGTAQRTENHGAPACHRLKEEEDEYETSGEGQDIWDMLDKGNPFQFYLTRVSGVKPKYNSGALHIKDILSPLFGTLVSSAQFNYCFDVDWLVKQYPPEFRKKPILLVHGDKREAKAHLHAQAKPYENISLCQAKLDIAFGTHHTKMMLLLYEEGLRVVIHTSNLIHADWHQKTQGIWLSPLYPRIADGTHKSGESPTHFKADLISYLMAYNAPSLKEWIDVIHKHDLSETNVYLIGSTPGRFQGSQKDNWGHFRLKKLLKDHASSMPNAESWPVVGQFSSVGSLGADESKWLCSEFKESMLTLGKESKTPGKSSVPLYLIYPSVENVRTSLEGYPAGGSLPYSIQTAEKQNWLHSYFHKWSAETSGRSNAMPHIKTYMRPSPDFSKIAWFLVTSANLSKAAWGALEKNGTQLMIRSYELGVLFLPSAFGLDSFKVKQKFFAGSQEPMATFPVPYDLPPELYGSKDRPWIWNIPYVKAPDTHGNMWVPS
#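 Signal: AlphaScreen proximity between streptavidin donor and anti-FITC acceptor beads on intact substrate. Reaction: Tdp1 1 nM, substrate 15 nM final, 5 min RT after 15 min compound preincubation.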
# The depositor's hits bear a star; ? = inconclusive; . = no result shown; ! = a repeat was not active; [ ] = another dose, or the depositor's remark. Unless noted, the call rests on the fitted dose curve; in most records, active means well fitted curve in the direction sought with a large enough effect; inconclusive means small, poorly fitted or top-dose-only effect, or another doubt; inactive means no such curve, though single readings can be large; an effect the other way counts as inactive or inconclusive. On the % scale 0 is the no-effect control and ±100 the full control effect.
SMILES,TDP1 cell noCPT,ELG1 DNA repair,DT40 TDP1 CPT,Giardia kill,IL1B secr inh,TDP1 inh
O=P(OC1CCCCC1)(OC1CCCCC1)C(O)c1ccccc1 (stereo not drawn),?,-6%,-18%,13,-29,4%
CC(C)C(N)c1csc(Nc2ccc(C(F)(F)F)cn2)n1 (stereo not drawn),?,.,21µM*,.,0,.
Cc1ccc(C)c(C(=O)COc2ccc(C)nc2[N+](=O)[O-])c1,15µM*,9%,7.3µM*,-9,42,-2%
Cc1nc(C)c(NC(=O)OC(C)C)cc1NC(=O)OC(C)C,-2%,-2%,11%,8,15,6%
COc1ccc(-c2noc(CCc3ccccc3)n2)cc1,-4%,?,-8%,-19,-17,-12%
CC(=O)Nc1cccc(-c2ccnc3c2CC(C)(C(=O)Nc2ccccc2)O3)c1 (stereo not drawn),?,.,-30%,.,-22,.
COc1ccc2[nH]c(C)c(CCNC(=S)Nc3ccc(F)cc3)c2c1,23µM*,?,16µM*,-26,-30,8%
O=C1CCCCCN1Sc1ccccc1,5.2µM*,-13%,5.8µM*,6,-101*,9%
COc1ccccc1OCC(=O)O,-7%,-2%,-1%,6,-11,-2%
CCOC(=O)c1ccc(NC2SC(=O)N(Cc3cccc(C(=O)O)c3)C2=O)cc1 (stereo not drawn),1%,.,-7%,.,.,.
O=C(Nc1ccc2c(c1)OCCO2)C1c2ccccc2OCC(=O)N1CC(F)(F)F (stereo not drawn),-17%,.,-11%,.,-20,.
COc1ccc(-c2cc(C(F)(F)F)n3nc(C(=O)N4CCN(C(=O)c5ccco5)CC4)cc3n2)cc1,21µM*,?,15µM*,11,-15,.
Cc1ccc(CN2CCN(C(=O)CCC(=O)Nc3nnc(C(C)C)s3)CC2)c(C)c1,?,3%,?,-11,-86*,1%
O=C(Nc1cccc(C(=O)OCc2cc(=O)n3c4c(sc3n2)CCCC4)c1)c1ccc(Cl)cc1,-20%,.,?,.,.,1%
CCN(c1cccc(C)c1)S(=O)(=O)c1c(C)nc2sc(C)cn2c1=O,-23%,.,?,.,.,0%
CCOc1ccc(CCNC(=O)c2cc3c(-c4ccccc4F)nn(C)c3s2)cc1,?,.,-5%,.,.,6%
CCCNC(=O)c1cc(C2CCCCN2C(=O)c2cc(OC)c(C)c(OC)c2)on1 (stereo not drawn),?,.,21µM*,.,23,.
CC(c1nnc(SCC(=O)c2c(N)n(C3CC3)c(=O)[nH]c2=O)n1-c1ccc(F)cc1)N(C)C (stereo not drawn),2.9µM*,-3%,4%,-3,-4,2%
Cc1ccc(C)c(N2CCN(c3ccncc3N)CC2)c1,13µM*,-12%,18µM*,16,-3,7%
CC1CCc2[nH]c3ccc(C(=O)NCCCOC(C)C)cc3c2C1 (stereo not drawn),?,6%,?,34,?,0%
CC1CCc2c(sc3nnn(CCCCOc4ccc(Cl)cc4)c(=O)c23)C1 (stereo not drawn),-9%,.,-8%,.,.,2%
C/C(=N\Nc1cc(N2CCOCC2)ncn1)c1ccccc1,?,?,23µM*,-18,-79*,.
CNS(=O)(=O)c1cn(CC(=O)Nc2ccc(OC)cc2OC)cc1S(=O)(=O)NC,-7%,.,-13%,.,.,6%
O=C(Nc1ccccc1)Nc1ccc(Cl)c(S(=O)(=O)N2CCOCC2)c1,?,?,?,0,?,-8%
CN1C[C@@H]2[C@@H]3C(=O)N(C)C(=O)[C@@H]3[C@](C)(C1=O)N2C(=O)c1ccccc1,-2%,.,20%,13,28,.
SMILES,TDP1 cell noCPT,ELG1 DNA repair,DT40 TDP1 CPT,Giardia kill,IL1B secr inh,TDP1 inh
C=C(C)[C@@H]1C2=CC(C(=O)OC)=C(C[C@@H](C(=C)C)[C@H]3O[C@H]3C3=C[C@H]1OC3=O)O2,1.1µM*,.,1.1µM*,-11,.,1%
CC(=O)c1cccc(NS(=O)(=O)c2ccc(N/C=C\C(=O)c3ccc(C)cc3)cc2)c1,3.7µM*,?,?,-7,13,4%
O=C(CCN1C(=O)c2ccccc2S1(=O)=O)Nc1ccc(Cl)cc1,11%,-5%,-8%,-5,13,2%
CN1CCN(CCCNc2nc3ccccc3c3nc(-c4ccccc4)nn23)CC1,13µM*,.,?,-3,-7,.
CCN1C(=O)[C@H]2[C@@H](c3ccc(C(F)(F)F)cc3)N[C@]3(CCCN(Cc4ccc(F)cc4)C3=O)[C@H]2C1=O,9.2µM*,.,21µM*,.,2,.
CCOC(=O)c1cccc(NS(=O)(=O)c2cc(Br)cc3c2N(C(=O)C2CC2)CC3)c1,23µM*,.,?,.,.,6%
COc1cc(OC)c(OC)cc1CN1CCOc2ccc(CN3CCN(C(C)=O)CC3)cc2C1,21µM*,.,-7%[9.04 µM],.,.,.
Cn1c(=O)c([N+](=O)[O-])c(NCCCn2ccnc2)c2ccccc21,6%,0%,7%,4,.,5%
Cc1ccc(SCC(=O)NNC(=O)c2cncc(Br)c2)cc1,-4%,4%,-7%,-5,19,0%
CC(C)CCn1c(SC(C)C#N)nc2ccccc2c1=O (stereo not drawn),?,.,?,25,.,-11%
O=C(CSc1nnc(-c2cccnc2)n1-c1ccccc1)N1CCN(c2ccc(F)cc2)CC1,21µM*,?,?,-1,-6,6%
COC(=O)C1=C(O)C2(C(=O)O)CC(C(=O)OC)=C(O)C(C(=O)O)(C1)C2,10µM*,14%,3%,-12,.,.
Cc1ccc(-n2c(SCc3cn4ccsc4n3)nc3ccccc3c2=O)cc1,21µM*,?,?,-1,-21,10%

# Source: PubChem BioAssay
